Assay results reported in PubChem BioAssay (NCATS).
Inconclusive results are not listed. Calls of active or inactive are those of the source. Calls come from the whole dose curve; as a rule, active = well fitted inhibition curve with a large enough effect; inconclusive = small, poorly fitted or top-dose-only effect; inactive = flat fitted curve, though single readings scatter.

molecular target: Calcium and integrin-binding protein 1 (Homo sapiens) (UniProt Q99828); assay: Primary qHTS for Identification of Calcium Integrin Binding Protein 1 (CIB1) Competitor (AID 1508620); conditions: CIB1-GST / FITC-alphaIIb peptide fluorescence polarization; series mostly up to 57.7 µM;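 note: GST tagged CIB1 binding a fluorescein labelled alphaIIb integrin peptide tracer; top concentration of the series differs between compounds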
From the text: Assay Provider: Ulhas P. Naik, PhD Sidney Kimmel Medical College Thomas Jefferson University, Philadelphia, PA Primary function of platelets is to maintain hemostasis. At the site of vascular injury, platelets adhere to adhesive proteins such as collagen and von Willebrand factor. Adherent platelets are activated and generate soluble platelet agonists such as thrombin, ADP and thromboxane A2. Following exposure of circulating platelets to these agonists, results in platelet shape change, granule secretion and activation of platelet integrin alphaIIb-beta3. Ligand binding to activated integrin alphaIIb-beta3 triggers outside-in signaling, leading to platelet aggregation, stabilization of platelet plug, and clot retraction. Upon atherosclerotic plaque rupture also causes platelet plug formation, which underlies a number of cardiovascular diseases such as myocardial infraction and stroke. A number of anti-platelet drugs such as aspirin, clopidogrel, prasugrel, vorapaxar, and eptifibatide are currently available to prevent the thrombotic complications. However, these anti-platelet agents have several limitations including inherent variability in individual responses, developing resistance, and serious bleeding side effects. For these reasons they are not suitable for long-term protection. Based on the experiences with current anti-platelet drugs, it appears that the most useful therapeutic approach is to intersect the secondary responses such as integrin outside-in signaling or recruitment of platelets by TxA2 and secreted ADP. Compounds, which can largely preserve the primary hemostatic function of platelets but inhibit secondary response will be most desired therapeutic agents for treatment of cardiovascular disease. CIB1 is a calcium integrin binding protein, which specifically interact with the alphaIIb subunit of integrin alphaIIb-beta3. Binding of CIB1 to alphaIIb regulates the outside-in signaling in platelets, which is needed for thrombus stabilization and thrombus growth. […] Therefore, we propose that discovery of a small molecule that can prevent the association of CIB1 and alphaIIb-beta3 will be a potential anti-platelet agent that can block the thrombus formation without undue effect on hemostasis. Reference: [1] Naik MU, Nigam A, Manrai P, et al. CIB1 deficiency results in impaired thrombosis: the potential role of CIB1 in outside-in signaling through integrin alpha IIb beta 3. J Thromb Haemost.
PROTOCOL TABLES SEQUENCE No. (1, 2, 3, etc.); […] (e.g., Cells, Incubation, Reagent, etc.); VALUE and DESCRIPTION. 1; Reagent; 3 uL; Protein or buffer (4/3x) 2; Compound; 46 nL; Control inhibitor / compound library 3; Time; 15 min; Room temperature incubation 4; Reagent; 1 uL; Fluorescent labeled peptide (4x) 5; Time; 1000 rpm; Centrifuge 6; Time; 15 min; Room temperature incubation 7; Detection; Ex 480/ Em 540; ViewLux Fluorescence Read NOTES (numbers refer to sequence above) 1; Protein Mixture: C1B1-GST (final concentrations of 1 uM). […] 3; Room temperature incubation. 4; Fluorescent Labeled Peptide: FITC-aIIb (final concentration of 100 nM). Sequence of alphaIIb peptide: Acetyl-[…]-FITC (purity is 95.83%). 5; Centrifuge 1000 rpm (164 g) for 15 seconds. 6; Room temperature incubation. 7; ViewLux Fluorescent Polization Read: excitation = 480(20) / emission = 540(25) S and P; FITC Dichroic mirror.

Sequence of Calcium and integrin-binding protein 1 (Homo sapiens) (Q99828 whole entry, looked up): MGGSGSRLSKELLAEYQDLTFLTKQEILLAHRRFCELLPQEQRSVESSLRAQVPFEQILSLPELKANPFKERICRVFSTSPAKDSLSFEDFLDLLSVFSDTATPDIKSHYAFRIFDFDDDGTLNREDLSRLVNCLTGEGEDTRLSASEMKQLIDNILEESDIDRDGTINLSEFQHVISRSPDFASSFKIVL

SMILES	outcome
COc1ncnc(NS(=O)(=O)c2ccc(N)cc2)c1OC	inactive
CCOC(=O)[C@H](CCc1ccccc1)N[C@H]1CCc2ccccc2N(CC(=O)O)C1=O	inactive
CC(C)Cn1cnc2c(N)nc3ccccc3c21	inactive
Cc1ccc(S(=O)(=O)N[C@@H](Cc2ccccc2)C(=O)CCl)cc1	inactive
CCn1cc(C(=O)O)c(=O)c2cc(F)c(N3CCNCC3)cc21	inactive
Cn1nnc2c(C(N)=O)ncn2c1=O	inactive
O=C(O)c1cccnc1	inactive
CCOC(=O)[C@H](CCc1ccccc1)N[C@H]1CS[C@H](c2cccs2)CN(CC(=O)O)C1=O	inactive
CC(C)OC(=O)OCOP(=O)(CO[C@H](C)Cn1cnc2c(N)ncnc21)OCOC(=O)OC(C)C	inactive
COc1cccc(N(C)C(=S)Oc2ccc3c(c2)CCCC3)n1	inactive
CNS(=O)(=O)Cc1ccc2[nH]cc(CCN(C)C)c2c1	inactive
COc1cc([C@@H]2c3cc4c(cc3[C@H](O)[C@H]3COC(=O)[C@H]23)OCO4)cc(OC)c1OC	inactive
CC1(C)[C@H](C(=O)O)N2C(=O)C[C@H]2S1(=O)=O	inactive
Nc1nc(N)nc(-c2cc(Cl)ccc2Cl)n1	inactive
C#CCN[C@@H]1CCc2ccccc21	inactive
O=c1oc2c(O)c(O)cc3c(=O)oc4c(O)c(O)cc1c4c23	inactive
NCCCC(O)(P(=O)(O)O)P(=O)(O)O	inactive
OC(Cn1cncn1)(Cn1cncn1)c1ccc(F)cc1F	inactive
CNC1CCCN(c2c(F)cc3c(=O)c(C(=O)O)cn(C4CC4)c3c2OC)C1 (stereo not given)	inactive
CCCc1nc(C)c2c(=O)[nH]c(-c3cc(S(=O)(=O)N4CCN(CC)CC4)ccc3OCC)nn12	inactive

SMILES	outcome
C[C@@H](NCCCc1cccc(C(F)(F)F)c1)c1cccc2ccccc12	inactive
OCc1ccc(-c2nn(Cc3ccccc3)c3ccccc23)o1	inactive
C[C@@H]1CN(c2c(F)c(N)c3c(=O)c(C(=O)O)cn(C4CC4)c3c2F)C[C@H](C)N1	inactive
CC1=NN(c2ccccc2)C(=O)C1	inactive
O=C(N[C@H](CO)[C@H](O)c1ccc([N+](=O)[O-])cc1)C(Cl)Cl	inactive
CC[C@H](NC(C)C)[C@H](O)c1ccc(O)c2[nH]c(=O)ccc12	inactive
O=C(O)c1ccc(-n2nc(-c3ccccc3O)nc2-c2ccccc2O)cc1	inactive
NC(N)=NC(N)=NCCc1ccccc1	inactive
CCCCc1oc2ccc(NS(C)(=O)=O)cc2c1C(=O)c1ccc(OCCCN(CCCC)CCCC)cc1	inactive
CCCOc1ccc(C(=O)OCCN(CC)CC)cc1N	inactive
Cc1nnc(NS(=O)(=O)c2ccc(N)cc2)s1	inactive
COc1cc2nc(N3CCCN(C)CC3)nc(NC3CCN(Cc4ccccc4)CC3)c2cc1OC	inactive
Cc1ccnc2c1NC(=O)c1cccnc1N2C1CC1	inactive
NC(=O)c1cccnc1	inactive
CC(=O)[C@H]1CC[C@H]2[C@@H]3CCC4=CC(=O)CC[C@]4(C)[C@H]3CC[C@]12C	inactive
Cc1cccc(Nc2ccncc2S(=O)(=O)NC(=O)NC(C)C)c1	inactive
Cc1nnc(C(=O)NC(C)(C)c2nc(C(=O)NCc3ccc(F)cc3)c(O)c(=O)n2C)o1	inactive
NC(=O)N1c2ccccc2CC(=O)c2ccccc21	inactive
CC(C)C[C@H](NC(=O)[C@H](CCc1ccccc1)NC(=O)CN1CCOCC1)C(=O)N[C@@H](Cc1ccccc1)C(=O)N[C@@H](CC(C)C)C(=O)[C@@]1(C)CO1	inactive
CCN1CCCC1CNC(=O)c1cc(S(N)(=O)=O)ccc1OC (stereo not given)	inactive
